{"source": "PubChem BioAssay", "note": "Active and inactive are the calls of the source. How the calls were made is not given here."}
{"test_system": "Aerobactin synthetase IucA (Klebsiella pneumoniae, hypervirulent)", "test": "biochemical IucA inhibition screen of LOPAC library by absorbance (AID 1346212);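 further: 100% = no compound wells and 0% = no enzyme wells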", "conditions": "IucA enzyme assay, absorbance (OD) readout; hits give low values;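 tested at 8 µM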"}
{"compound": "CN1C2CCC1CC(NC(=O)c1nn(C)c3ccccc13)C2", "note": "(stereo not given)", "remaining activity": "107% (inactive)"}
{"compound": "Clc1ccc(Cn2c(CN3CCCC3)nc3ccccc32)cc1", "remaining activity": "115% (inactive)"}
{"compound": "O=C(O)CCC(=O)N1CCCC1C(=O)O", "note": "(stereo not given)", "remaining activity": "98.4% (inactive)"}
{"compound": "CC[C@H](C)[C@H]1O[C@]2(CC[C@@H]1C)C[C@@H]1C[C@@H](C/C=C(\\C)[C@@H](O[C@H]3C[C@H](OC)[C@@H](O[C@H]4C[C@H](OC)[C@@H](O)[C@H](C)O4)[C@H](C)O3)[C@@H](C)/C=C/C=C3\\CO[C@@H]4[C@H](O)C(C)=C[C@@H](C(=O)O1)[C@]34O)O2", "remaining activity": "114% (inactive)"}
{"compound": "COCCOC(=O)C1=C(C)NC(C)=C(C(=O)OC/C=C/c2ccccc2)C1c1cccc([N+](=O)[O-])c1", "note": "(stereo not given)", "remaining activity": "99.8% (inactive)"}
{"compound": "O=C(O)/C=C1\\CCCc2ccccc2C1O", "note": "(stereo not given)", "remaining activity": "119% (inactive)"}
{"compound": "Cc1ccc(O)c(N=Nc2ccccc2)n1", "remaining activity": "82.6% (inactive)"}
{"compound": "Cn1c(=O)c2[nH]c(-c3ccc(S(=O)(=O)O)cc3)nc2n(C)c1=O", "remaining activity": "117% (inactive)"}
{"compound": "CN1[C@@H]2CC[C@H]1CC(OC(=O)C(CO)c1ccccc1)C2", "note": "(stereo not given in full)", "remaining activity": "95% (inactive)"}
{"compound": "O=c1c2ccccc2nc2n1CCc1c-2[nH]c2ccccc12", "remaining activity": "82.9% (inactive)"}
{"compound": "CN(C)CC/C=C1/c2ccccc2Sc2ccc(Cl)cc21", "remaining activity": "115% (inactive)"}
{"compound": "C[N+](C)(C)CC=O", "remaining activity": "101% (inactive)"}
{"compound": "COc1ccc(CC(C)NCC(O)c2ccc(O)c(NC=O)c2)cc1", "note": "(stereo not given)", "remaining activity": "102% (inactive)"}
{"compound": "NCCCC(N)(C(=O)O)C(F)F", "note": "(stereo not given)", "remaining activity": "121% (inactive)"}
{"compound": "NCC(O)(CS(=O)(=O)O)c1ccc(Cl)cc1", "note": "(stereo not given)", "remaining activity": "103% (inactive)"}
{"compound": "N#C/C(=C\\c1ccc(O)c(O)c1)C(=O)NCCc1ccccc1", "remaining activity": "102% (inactive)"}
{"compound": "O=C(c1ccc(Cl)cc1)N1CCN(c2ccc([N+](=O)[O-])c3ncccc23)CC1", "remaining activity": "120% (inactive)"}
{"compound": "CCCc1c(OCCCOc2ccc(OCC(=O)O)cc2)ccc(C(C)=O)c1O", "remaining activity": "101% (inactive)"}
{"compound": "CNCCc1cnc(CCC(c2ccccc2)c2ccccc2)[nH]1", "remaining activity": "110% (inactive)"}
{"compound": "CCCCCCCC/C=C\\CCCCCCCC(=O)NCCc1ccc(O)c(O)c1", "remaining activity": "109% (inactive)"}
{"compound": "Nc1nc(SCc2ccc([N+](=O)[O-])cc2)c2ncn([C@@H]3O[C@H](CO)[C@H](O)C3O)c2n1", "note": "(stereo not given in full)", "remaining activity": "107% (inactive)"}
{"compound": "Cc1ccccc1CNc1ncnc2c1ncn2[C@@H]1O[C@H](CO)[C@@H](O)[C@H]1O", "remaining activity": "122% (inactive)"}
{"compound": "C=C[C@H]1CN2CC[C@H]1C[C@H]2[C@H](O)c1ccnc2ccc(OC)cc12", "remaining activity": "110% (inactive)"}
{"compound": "NO", "remaining activity": "100% (inactive)"}
{"compound": "COC(=O)[C@@H](N)Cc1ccc(O)c(O)c1", "remaining activity": "107% (inactive)"}
{"compound": "CSc1ccc(C(=O)c2[nH]c(=O)[nH]c2C)cc1", "remaining activity": "118% (inactive)"}
{"compound": "C[C@@H]1C(=O)NC2=Nc3cccc(Cl)c3CN21", "remaining activity": "121% (inactive)"}
{"compound": "NC(=O)c1cc[n+](CC2=C(C(=O)O)N3C(=O)[C@@H](NC(=O)[C@@H](c4ccccc4)S(=O)(=O)[O-])[C@H]3SC2)cc1", "remaining activity": "107% (inactive)"}
{"compound": "CC(O)C(O)[C@H]1CNc2nc(N)[nH]c(=O)c2N1", "note": "(stereo not given in full)", "remaining activity": "102% (inactive)"}
{"compound": "c1cc(CN2CCCCC2)cc(OCCCNc2nc3ccccc3s2)c1", "remaining activity": "101% (inactive)"}
{"compound": "O=c1cc(O)cc(/C=C/c2ccc(O)c(O)c2)o1", "remaining activity": "93.8% (inactive)"}
{"compound": "Cc1[nH]c(=O)c(C#N)cc1-c1ccncc1", "remaining activity": "123% (inactive)"}
{"compound": "NC1(C(=O)O)CCCCC1", "remaining activity": "125% (inactive)"}
{"compound": "N#CC(C#N)=C(N)/C(C#N)=C/c1cc(O)c(O)c(O)c1", "remaining activity": "87.7% (inactive)"}
{"compound": "CCCCC#Cc1nc(N)c2ncn([C@@H]3O[C@H](C(=O)NCC)[C@@H](O)[C@H]3O)c2n1", "remaining activity": "96.4% (inactive)"}
{"compound": "CCC(=O)c1ccc2c(c1)N(CCCN(C)C)c1ccccc1S2", "remaining activity": "88.8% (inactive)"}
{"compound": "COc1cc(NS(C)(=O)=O)ccc1Nc1c2ccccc2nc2ccccc12", "remaining activity": "108% (inactive)"}
{"compound": "NC(=S)NCCCC(N)C(=O)O", "note": "(stereo not given)", "remaining activity": "102% (inactive)"}
{"compound": "CNCCC(Oc1ccccc1OC)c1ccccc1", "note": "(stereo not given)", "remaining activity": "104% (inactive)"}
{"compound": "CC(=O)O[C@H]1C[C@@]2(C)[C@@H](C[C@@H](O)[C@H]3[C@@]4(C)CC[C@@H](O)[C@@H](C)[C@@H]4CC[C@@]32C)/C1=C(\\CCC=C(C)C)C(=O)O", "remaining activity": "96.1% (inactive)"}
